An excerpt weighted towards active compounds, which were near 4.6% of everything screened.
D1 potentiator: enhances dopamine response at the human D1 receptor. HEK293 TREx D1 cells, calcium flux, dopamine EC20 potentiation. potentiation, % at 10 µM. 360,000 tested, 0.036% active. AID 504651; in the data active = potentiation above about 30%
D1 agonist: activates the human D1 dopamine receptor; activation, % at 2 µM; P21728; AID 504660; HEK293 T-REx D1 cells, calcium flux, agonist mode; 360,000 tested, 1% active
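Inducible HEK293 T-REx D1 cells, force-coupled to calcium signalling, were plated at 4000 cells/well with tetracycline and held overnight at 30 C. After no-wash calcium dye loading, compound-evoked calcium rise over 180 s flagged agonists.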
TRHR PAM: allosterically enhances the human TRH receptor; P34981; enhancement, % at 2 µM; TRHR cells, fluo-8 calcium fluorescence, EC20 TRH enhancement; AID 493056; 360,000 tested, 0.66% active; in the data active = enhancement above about 30%
Target sequence (P34981 whole entry, looked up): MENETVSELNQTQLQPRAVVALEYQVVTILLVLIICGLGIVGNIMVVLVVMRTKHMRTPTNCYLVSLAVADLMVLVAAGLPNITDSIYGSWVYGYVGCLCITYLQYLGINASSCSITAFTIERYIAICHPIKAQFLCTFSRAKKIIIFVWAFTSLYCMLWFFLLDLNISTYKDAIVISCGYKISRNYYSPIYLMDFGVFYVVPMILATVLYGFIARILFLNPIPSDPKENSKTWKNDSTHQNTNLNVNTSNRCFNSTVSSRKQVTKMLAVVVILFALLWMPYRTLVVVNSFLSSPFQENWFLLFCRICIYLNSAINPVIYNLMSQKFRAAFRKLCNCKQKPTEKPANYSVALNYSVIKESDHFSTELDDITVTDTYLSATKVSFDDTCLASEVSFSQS
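Enhancer read-out: after compound pinning and an initial kinetic agonist-mode read, an EC20 of TRH (10 nM final) was injected and fluo-8 calcium signal (Ex 480/Em 530) followed at 1 s/cycle for 100 cycles in TRHR-expressing cells.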
D1 antag: blocks dopamine activation of the human D1 receptor; P21728; HEK293 TREx D1 cells, calcium flux, dopamine EC80; active compounds read low; activity change, negative = inhibition, % at 10 µM; 360,000 tested, 3.2% active; AID 504652; in the data active = activity change below about -30%
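Compound effects on dopamine-evoked calcium signalling were measured in tetracycline-induced HEK293 Trex D1 cells. Dopamine at EC80 followed a 180 s compound pre-read, and fluorescence was tracked kinetically for 180 s more.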
TRHR ag: TRH receptor (human) agonism; AID 493084; activation, % at 2 µM; 360,000 tested, 0.18% active; TRHR cells, calcium flux fluo-8, FDSS agonist mode; P34981
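Read-out: compound-evoked intracellular calcium rise in TRHR cells, fluo-8 dye, kinetic FDSS fluorescence at 1 s/cycle following a 10-cycle baseline. Cells cultured overnight before dye loading (30 min–1.5 h, RT).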
Numbers stand for hits; - = inactive; . = no result given; ! = not active in a repeat. Cut-off read from the data, not from the text of the source, unless noted: active = activation above about 30%; inactive = the rest.

SMILES	D1 potentiator	D1 agonist	TRHR PAM	D1 antag	TRHR ag
Oc1ccc(C2C[C@H]3CC[C@@H]2C3)cc1O (some centres not stated)	-	-	-	-	-
O=S(=O)(Nc1cccc2ccccc12)c1ccccc1	-	-	-	-	-
COc1ccc(Cl)cc1NC(=S)N1CCN(c2ncccn2)CC1	-	-	-	-	-
COc1ccc(C(CNC(=O)c2ccco2)N2CCOCC2)cc1 (configuration not stated)	-	-	-	-	-
COC(=O)c1cc2oc3ccccc3c2n1CC(=O)Nc1ccc(C)c(F)c1	-	-	-	-	-
CCC(=O)N1c2ccc(S(=O)(=O)NCc3ccc(F)cc3)cc2CC1C (configuration not stated)	-	-	-	-33	-
O=C(NC1CC1)c1cc2cc(Br)ccc2s1	-	-	-	-32.0	-
COc1ccccc1N(C)S(=O)(=O)c1ccc(C(=O)N(C)Cc2ccc(OC(F)F)cc2)cc1	-	-	-	-41.4	-
CC(=O)NC1C(Oc2cccc(C)c2)OC2COC(c3ccco3)OC2C1O (configuration not stated)	-	-	-	-39	-
Cc1ccc(N(CCC#N)C(=O)COC(=O)c2ccccc2SCC(=O)N2CCCC2)cc1	-	-	-	-	-
COc1cccc(C2CC(c3cccs3)=NN2S(C)(=O)=O)c1 (configuration not stated)	-	-	-	-	-
Cc1cc(NC(=O)C(=O)NCc2cccc(Cl)c2)no1	-	-	-	-33.2	-
Cn1c(=O)c(C(=O)COc2ccc(C#N)cc2)c(N)n(Cc2ccccc2)c1=O	-	59	-	-	-
Cc1ccccc1NC(NC(=O)OCCn1c([N+](=O)[O-])cnc1C)C(Cl)(Cl)Cl (configuration not stated)	-	-	-	-33.1	-
COc1cccc(/C=C/c2nc(C#N)c(N3CCC(C(N)=O)CC3)o2)c1	-	-	-	-	-
CC1CCCCN1Cc1c(O)ccc2c(=O)c(-c3nc4ccccc4s3)coc12 (configuration not stated)	-	-	32	-	-
Cc1ccc(-n2nc(C)c3c(C(=O)Nc4ccc(C)cc4Cl)cc(C)nc32)cc1	-	-	-	-	-
COc1ccc(/C=C/C(=O)NC(=S)NNC(=O)c2c(-c3ccccc3)noc2C)cc1	-	-	-	-	-
CCN(c1ccccc1C)S(=O)(=O)c1nnc(NC(=O)c2ccc(OC)c(OC)c2)s1	-	-	-	-	-
COc1ccccc1NS(=O)(=O)c1cc(NC(=O)c2cccs2)ccc1N1CCOCC1	-	-	-	-30.1	-
COc1ccc(C2N(C(C)=O)CCCN2S(=O)(=O)c2ccc(C)cc2)cc1 (configuration not stated)	-	-	-	-	-
Cc1cc(OCc2cc(C(=O)N(C)Cc3ccccn3)no2)cc(C)c1Cl	-	-	-	-	-
CCc1ccc(OC2=NS(=O)(=O)c3ccccc32)cc1	-	-	-	.	-
CC(=O)Nc1ccc(-c2ccc(NC(C)=O)c(O)c2)cc1O	-	-	-	-32.3	-
Fc1ccccc1CNc1nc(-c2cccnc2)nc2ccccc12	.	-	-	-60	-
SMILES	D1 potentiator	D1 agonist	TRHR PAM	D1 antag	TRHR ag
COc1ccc(-c2cc(C(=O)Nc3c(C)nn(Cc4ccccc4Cl)c3C)no2)cc1OC	-	-	-	-39.9	-
COc1ccccc1OCC(=O)/C=C1/N(C)c2ccccc2C1(C)C	-	32.1	-	-49.1	-
Cc1cc(C)cc(N2C(=O)CC(n3nc(C)cc3C)C2=O)c1 (configuration not stated)	-	-	-	-42.7	-
Cc1ccc(C(CNS(=O)(=O)c2ccc(Cl)cc2)N2CCN(C)CC2)cc1 (configuration not stated)	-	43	-	-34	-
COC(=O)c1sccc1NC(=S)OC	-	-	-	-	-
Cc1cc(NC(=O)Nc2ccc(C)c(C)c2)no1	-	-	-	-	-
Cc1ccc(S(=O)(=O)N2CCN(C(=O)COC(=O)/C=C/c3ccc(F)cc3)CC2)c(C)c1	-	-	-	-38	-
CC(C)(C)c1ccc(-n2ncc3c2CCCC3NC(=O)CCN2CCCCC2=O)cc1 (configuration not stated)	-	-	-	-	-
CCCCC(CC)CN=C(N)NC(N)=NCCCCCCN=C(N)NC(N)=NCC(CC)CCCC (configuration not stated)	-	-	-	-75.0	-
COc1ccc(-n2ncc(C(=O)N3CCN(C(=O)c4ccco4)CC3)c2C2CCN(C(=O)OC(C)(C)C)CC2)cc1	-	-	-	-	-
Cn1nnnc1SCCNCc1ccc(OCc2ccccc2Cl)cc1	-	97.7	-	-	-
COc1cc(/C=N/NC(=O)CNC(=O)/C=C/c2ccco2)cc(OC)c1OC	-	-	31	-	-
C[C@H](NC(=O)c1nc[nH]c1C(=O)N[C@H](C)c1ccccc1)C(=O)OCc1ccccc1	-	-	-	-33	-
COc1ccc2[nH]c3c(N4CCc5ccccc5C4)ncnc3c2c1	-	-	-	-32.1	-
Cn1nnc2cc(C(=O)NC(C)(C)C)ccc21	-	-	-	-	-
Cn1c(=O)n(CC(=O)O)c(=O)c2c1nc1n2CCS1	-	-	39.8!	-	-
CCCCOC(=O)c1c(N)n(-c2ccc(OC)cc2OC)c2nc3ccccc3nc12	-	-	-	-	-
CCc1ccc(NC(=O)C2CCN(c3nc(-c4ccc(OC)cc4)no3)CC2)cc1	-	-	-	-	-
COc1ccc(CNC(=O)C2CCN(S(=O)(=O)c3ccc4c(ccn4C)c3)CC2)cc1	-	-	-	-35	-
Cc1cccc(N2C(=O)CSC23C(=O)N(C)c2ccccc23)c1 (configuration not stated)	-	-	-	-	-
CCC(=O)N1c2ccccc2CC1C(=O)NCc1cc(Br)ccc1OC (configuration not stated)	-	-	-	-	-
Nc1nonc1C(=O)NCCNCc1cc(Br)ccc1OCc1ccccc1F	-	31	-	-	-
CC(=O)c1ccc(NC(=O)C(C)OC(=O)C2CCN(c3ccc(C(F)(F)F)cn3)CC2)cc1 (configuration not stated)	-	-	-	-30.1	-
CCc1ccc(NC(=O)c2cc3sc(Cl)cc3n2C)cc1	-	-	-	-43	-
O=C(Nc1ccc(NC(=O)c2ccccc2Br)cc1)c1ccccc1	-	-	-	-	-
SMILES	D1 potentiator	D1 agonist	TRHR PAM	D1 antag	TRHR ag
CCc1nc(NC(C)(C)C)c2cnn(-c3ccccc3)c2n1	-	32	-	-	-
O=C(NCC(c1cccnc1)N1CCN(Cc2ccccc2)CC1)C(=O)Nc1cccc(F)c1 (configuration not stated)	-	-	-	-	-
Cc1ccc(NC(=O)c2oc3ccc(S(=O)(=O)N4CCCCC4)cc3c2C)cc1C	-	-	-	-31	-
COc1cc(/C=C(\C#N)C(=O)N2CCOCC2)cc(Br)c1O	-	-	-	-	-
O=C(CNC(=O)C1CCCCC1)OC(C(=O)Nc1cc(C(F)(F)F)ccc1Cl)c1ccccc1 (configuration not stated)	-	-	-	-	-
COc1ccccc1C(=O)N/C(=C\c1cn(S(=O)(=O)N(C)C)c2ccccc12)C(=O)NCCCn1ccnc1	-	-	-	-	-
COc1ccc(Oc2c(O)c3ccccc3n(C)c2=O)cc1	-	-	-	-45	-
COc1ccc(OC)c(CNC(=O)c2ccc(Sc3ccc(C)cc3)c(N)c2)c1	-	-	-	-	-
Cc1ccccc1-c1noc(CSc2nnc(-c3ccncc3)n2-c2ccc(F)cc2)n1	-	-	-	-	-
Cc1cccc(NC(=O)CCN2CCCC(C)C2)c1 (configuration not stated)	-	-	-	-72	-
